In the assay the test system is Mycobacterium tuberculosis. Briefly: Cornell - Phenotypic assay to identify agents that inhibit growth of Mycobacterium tuberculosis. The arrangement: scale not given: direction of the effect not stated beside the values. The format is functional.

Where “and” joins values, the source holds several entries; their conditions need not be identical. Equal entries are not always repeated. Hit rate of the full screen: of about 53,000 compounds, about 900 (1.7%) showed an effect of 50% or more. The full list was thinned out, with strong results kept by preference.

For the molecule `Cc1c(C(=O)NC(C)C(C)C)nnn1-c1cccc2c1CCN(C)C2` (stereo not drawn), under “10 mM as filed; unlikely as a test dose”, the “Percent Effect” value was found to be 4.546%.

On to `O=C(O)c1c(Cl)ncn1-c1cccc2ccccc12`, for which the “Percent Effect” value (10 mM as filed; unlikely as a test dose) is listed as 19.97%.

On to `COCCN1CCN(Cc2cccc(C(=O)N(C)C)c2)CC1`, for which, under “10 mM as filed; unlikely as a test dose”, the “Percent Effect” value is -27.32%.

On to `CCCNC(=O)c1cncc(CC2CCCN(C)C2)c1` (stereo not drawn), for which the “Percent Effect” value (10 mM as filed; unlikely as a test dose) is -32.48%.

Take `C1CCN(CCN2CCCCC2C2OCCO2)CC1` (stereo not drawn): the “Percent Effect” value (10 mM as filed; unlikely as a test dose) was 10.52%.

As to `Cc1noc(C)c1CN(C)Cc1csc(-c2ccc(C(C)C)cc2)n1`, the “Percent Effect” value (10 mM as filed; unlikely as a test dose) is reported as 63.13%.

Consider `Cc1ccc(S(=O)(=O)c2ncccc2CN2CCCC2)cc1`, for which the “Percent Effect” value (10 mM as filed; unlikely as a test dose) is recorded as -5.255%.

In the case of `Cc1nn(C)c(C)c1-c1ccc(=O)n(C(C)C(=O)NC2CC2)n1` (stereo not drawn), the “Percent Effect” value (10 mM as filed; unlikely as a test dose) worked out at 11.69%.

Take `Cc1nc(-c2cc(C(=O)NC(C)(C(=O)O)C(C)C)co2)cs1` (stereo not drawn): the “Percent Effect” value (10 mM as filed; unlikely as a test dose) is listed as 45.67%.

Take `Cc1csc(CNc2cnn(C(C)C)c2)n1`: the “Percent Effect” value (10 mM as filed; unlikely as a test dose) was -3.592%.

For the molecule `O=C(Nc1ccc(Br)cc1F)c1ccc(N2CCOCC2)nn1`, under “10 mM as filed; unlikely as a test dose”, the “Percent Effect” value is listed as -1.334%.

In the case of `CN(C)[C@@H]1CN(Cc2ccccc2O)C[C@H]1c1cn(C)c2ccccc12.Cl`, for the setting “10 mM as filed; unlikely as a test dose”, the “Percent Effect” value stood at 107.3%.

Consider `O=C(O)CC(CC(=O)NCCc1cccs1)c1cccs1` (stereo not drawn), for which the “Percent Effect” value (10 mM as filed; unlikely as a test dose) was 23.94%.

Take `Cc1cccc(CN2CCC(C3Nc4ccccc4S(=O)(=O)N3)CC2)n1` (stereo not drawn): the “Percent Effect” value (10 mM as filed; unlikely as a test dose) worked out at -13.88%.

Regarding `COC(=O)Cn1c(C)cc(=O)n2nc(-c3cccs3)nc12`, the “Percent Effect” value (10 mM as filed; unlikely as a test dose) is recorded as -3.318%.

With `COc1cc(CNc2ccc(Cl)cc2)ccc1OCC(=O)O`, for the setting “10 mM as filed; unlikely as a test dose”, the “Percent Effect” value is -3.069%.

For `CCOC(=O)CC(c1cccc(OC)c1OC)c1c(C)[nH][nH]c1=O` (stereo not drawn), the “Percent Effect” value (10 mM, 10 mM as filed; unlikely as a test dose) is 39.38% and 50.02%.

For the molecule `O=C(NCCC1COc2ccccc2O1)c1ccc(-c2cn[nH]c2)nc1` (stereo not drawn), for the setting “10 mM as filed; unlikely as a test dose”, the “Percent Effect” value was 4.189%.

For `COc1ccccc1C1CC(=O)Nc2c1c(=O)[nH]n2C(C)C` (stereo not drawn), under “10 mM as filed; unlikely as a test dose”, the “Percent Effect” value is on record as 7.683%.

For the molecule `CC(C)CCc1n[nH]c(C(=O)O)c1I`, where the note is “10 mM as filed; unlikely as a test dose”, the “Percent Effect” value is given as 42.63%.

In the case of `Cc1nc(NCc2ccc(C)o2)cc(C2CCNCC2)n1`, for the setting “10 mM as filed; unlikely as a test dose”, the “Percent Effect” value was -17.21%.

`Cc1nc(C2CCCNC2)cc(N(C)CCc2ccccc2)n1` (stereo not drawn): the “Percent Effect” value (10 mM as filed; unlikely as a test dose) is recorded as 0.6184%.

Consider `c1ccn(Cc2nnc3n2CCCN(c2cnccn2)C3)c1`, for which the “Percent Effect” value (10 mM as filed; unlikely as a test dose) is recorded as -17.01%.

Take `CCC(CO)NCc1ccc(-c2ccc(F)cc2)o1.Cl` (stereo not drawn): the “Percent Effect” value (10 mM as filed; unlikely as a test dose) stood at 35.55%.

Consider `Cn1ccnc1CN1CCCC(Cc2ccnc3ccncc23)CC1.O=CO` (stereo not drawn), for which the “Percent Effect” value (10 mM as filed; unlikely as a test dose) was found to be 25.28%.

On to `CN(C)S(=O)(=O)c1ccc(CNc2ccc(Cl)cn2)cc1`, for which the “Percent Effect” value (10 mM as filed; unlikely as a test dose) was found to be 63.29%.

As to `Fc1ccc(CNCCn2cccn2)cc1F`, the “Percent Effect” value (10 mM as filed; unlikely as a test dose) is listed as -21.78%.

With `CN1CCN(c2nsc(-c3cccnc3)c2C#N)CC1`, the “Percent Effect” value (10 mM as filed; unlikely as a test dose) is given as -23.91%.

Regarding `CCC(C)NC(=O)c1snnc1-c1ccc(OC)cc1` (stereo not drawn), the “Percent Effect” value (10 mM as filed; unlikely as a test dose) is reported as 21.58%.

As for `CCSCC(C)NCc1nc(-c2cccnc2)no1` (stereo not drawn), the “Percent Effect” value (10 mM as filed; unlikely as a test dose) is reported as -14.24%.

Regarding `Cc1ccc(CN(CCCn2ccnc2)Cc2ccccc2O)s1.O=C(O)CC(O)(CC(=O)O)C(=O)O`, where the note is “10 mM as filed; unlikely as a test dose”, the “Percent Effect” value came out at -13.23%.

`Cc1cc(C)n(CCN2CCC(N(C)Cc3nnc(C)n3C)C2)n1` (stereo not drawn): the “Percent Effect” value (10 mM as filed; unlikely as a test dose) was -7.03%.

On to `CN1CC2(CCCN(Cc3cccc(Oc4ccccc4)c3)C2)OC1=O` (stereo not drawn), for which the “Percent Effect” value (10 mM as filed; unlikely as a test dose) was 2.197%.

Turning to `Cc1cc(NC(=O)Cc2ccccc2O)cnc1N1CCCCC1`, the “Percent Effect” value (10 mM as filed; unlikely as a test dose) worked out at 28.35%.

Consider `CN(CCC(F)(F)F)c1nc2ccccc2c(=O)[nH]1`, for which the “Percent Effect” value (10 mM as filed; unlikely as a test dose) is listed as -4.598%.

As for `Cc1cc2nc(C(C)C)cc(N3CCN(c4ccc(O)cc4)CC3)n2n1`, the “Percent Effect” value (10 mM as filed; unlikely as a test dose) turned out to be 103.7%.

As to `Cc1nn(C)cc1CN1CCCC1c1cccc(Nc2nccs2)n1` (stereo not drawn), the “Percent Effect” value (10 mM as filed; unlikely as a test dose) is 56.13%.

On to `CN(C)CCN1C(=O)CCC12CCCN(C(=O)c1cccnc1)CC2.O=C(O)C(F)(F)F.O=C(O)C(F)(F)F` (stereo not drawn), for which, where the note is “10 mM as filed; unlikely as a test dose”, the “Percent Effect” value turned out to be 28.27%.

As for `CC(C)c1nc(-c2cc(C(=O)O)c3ccccn23)cs1`, the “Percent Effect” value (10 mM as filed; unlikely as a test dose) was found to be 89.3%.

Take `Cc1nc(C)c(CCN2CCC(Oc3ccccc3F)CC2)s1`: the “Percent Effect” value (10 mM as filed; unlikely as a test dose) came to 50.26%.

On to `Cc1cnn(C2CCCN(C(=O)c3cc(C)sc3C)C2)c1` (stereo not drawn), for which the “Percent Effect” value (10 mM as filed; unlikely as a test dose) is 1.503%.

With `c1nc(-c2nc(C3CCOC3)no2)cs1` (stereo not drawn), the “Percent Effect” value (10 mM as filed; unlikely as a test dose) amounted to -30.96%.

As for `CCc1cc(O)n2nc(C3CCN(C(=O)c4ccccn4)CC3)cc2n1`, the “Percent Effect” value (10 mM as filed; unlikely as a test dose) came to 37.19%.

For the molecule `CC(c1nc(C(C)(C)C)no1)N1CCN(C(=O)CN2CCOCC2)CC1` (stereo not drawn), the “Percent Effect” value (10 mM as filed; unlikely as a test dose) is given as 8.353%.

As to `O=C(O)c1ccccc1-c1ccc(CN2CC(c3ccncn3)C2)o1`, the “Percent Effect” value (10 mM as filed; unlikely as a test dose) is listed as 60.18%.

Turning to `COc1cccc(Cn2ncnc2CCSC)c1`, the “Percent Effect” value (10 mM as filed; unlikely as a test dose) is recorded as 21.64%.

Consider `Clc1ccccc1-c1nc(CNC2CCc3ncnn3C2)co1` (stereo not drawn), for which, where the note is “10 mM as filed; unlikely as a test dose”, the “Percent Effect” value is -41.84%.

For the molecule `Cc1c(CNCc2nn(-c3ccccc3)c3c2CCC3)cc(C#N)n1C`, for the setting “10 mM as filed; unlikely as a test dose”, the “Percent Effect” value is listed as 0.6388%.

`CSc1[nH]c(=O)c(C(=O)N2CCCC2c2cccs2)cc1C#N` (stereo not drawn): the “Percent Effect” value (10 mM as filed; unlikely as a test dose) is reported as 17.36%.

In the case of `Cc1nn(CC(=O)N2CCN(c3ccc(F)cc3)CC2)c(C)c1Cl`, for the setting “10 mM as filed; unlikely as a test dose”, the “Percent Effect” value was found to be -1.208%.

Regarding `CN(Cc1nnc(C2CC2)o1)Cc1ccccc1-c1ccccc1`, the “Percent Effect” value (10 mM as filed; unlikely as a test dose) came to 24.56%.

In the case of `Cc1nn(CC(C)C)c(N(C)C)c1CNCCS(C)(=O)=O`, the “Percent Effect” value (10 mM as filed; unlikely as a test dose) amounted to 83.1%.

`O=C(N[C@H]1CN(c2ccncc2)C[C@@H]1C1CC1)C1CCOCC1`: the “Percent Effect” value (10 mM as filed; unlikely as a test dose) was 6.471%.
